# In ChEMBL document CHEMBL4513216, “Probing the Open Global Health Chemical Diversity Library for Multistage-Active Starting Points for Next-Generation Antimalarials” (ACS Infect Dis, 2020):
# In all, about 65,000 compounds went through this assay and about 2,100 (3.2%) showed an effect of 50% or more. The median lay at about -52%. The list comes from a sample in which strong results are over-represented; it also holds similar structures and randomly drawn compounds.
# Test system: Plasmodium falciparum
# Test: Screen against P. falciparum Asexual Blood Stage (ABS), at 5uM
# Assay type: functional, Dd2
# Details: tested at 5 uM
row,Structure (SMILES),INHIBITION [%]
1,COc1ccc(C[C@H]2CN(c3cc(OC)ncn3)CC[C@@H]2OC)cc1,-0.505
2,CN1CCCCc2c1nc1c(c2N)CCC1,65.8
3,c1ccc2c(c1)N(CC1CCOC1)CC21CCN(c2cnccn2)CC1 (stereo not drawn),69.9
4,Cc1cc(C(=O)N2CCCC(n3cncn3)C2)on1 (stereo not drawn),-247
5,CN1CC(c2ccccc2)CC2(CCN(CC(=O)N(C)C)CC2)C1 (stereo not drawn),53.8
6,CNC(=O)CN1CCC(OCc2ccc(Cl)c(Cl)c2)CC1,-0.573
7,O=C(Cc1ccc2c(c1)OCC2)Nc1nc[nH]n1,-116
8,CC(NC(=O)NCCCn1cncn1)c1ccc(F)cc1 (stereo not drawn),20.8
9,CS(=O)(=O)NC[C@H]1Cn2c(-c3ccc(F)cc3)cnc2CO1,-34.5
10,COCCN1CCC(c2nc3ccc(N4CCCC4)cn3n2)CC1,-45.6
11,CN1CCN(Cc2ccccc2CNC(=O)c2ccc(Br)cc2)CC1,46.2
12,Cc1cc(-c2cccnc2)nc(C2CCCN2S(C)(=O)=O)n1 (stereo not drawn),-29.8
13,CC(Cn1cccn1)NC(=O)NCc1ccc(OC2CCCC2)nc1 (stereo not drawn),-90.4
14,COC(=O)c1cccnc1N1CCC(Oc2cccc(F)c2)CC1,-23.9
15,CN(Cc1cccnc1)C(CO)c1cccc(Br)c1 (stereo not drawn),-135
16,O=C1NCc2ccccc2CC12CCCN(CCCc1ccccc1)C2 (stereo not drawn),39.2
17,Nc1ccc(-c2cc(O)cc(CCC3CCCCN3)c2)cn1 (stereo not drawn),-92.8
18,CN(C)CCNC(=O)c1sccc1N(C)S(=O)(=O)c1ccc(Cl)cc1,64.2
19,COCCNCc1ccc(OCC(=O)NC(C)(C)C)cc1,-80.9
20,Cc1ccc2c(c1)OCCCC2NCc1nnc2n1CCCCC2 (stereo not drawn),-139
21,CCn1c(CN2CCN(CC(N)=O)CC2)nc2c(F)cccc21,-147
22,Cc1ccc(NC2CCN(C(=O)Cn3nc(C)cc3C)CC2)nn1,-1.51
23,CC(C)CO[C@H]1CN(S(=O)(=O)c2cn(C)cn2)[C@@H]2CCCO[C@H]12,-26.7
24,Cc1ccc(CN2CCN(C(=O)c3ccc(CO)cc3)C(C)C2=O)cc1 (stereo not drawn),-121
25,c1csc(CN2CCO[C@@H]3CN(C4CCOCC4)C[C@@H]3C2)c1,-93.2
26,CC(C)NC(=O)C1CN(C(=O)N(C)C)CC12CCOCC2 (stereo not drawn),-145
27,CCN1C[C@@H]2CN(S(=O)(=O)c3cccs3)C[C@@H]2C1=O,64.6

row,Structure (SMILES),INHIBITION [%]
1,CCC(NC(=O)CN(C)Cc1ccc(C)o1)c1ccc(C)cc1 (stereo not drawn),50.9
2,CN(C)C(=O)c1ccc(C2CCCN2C(=O)c2cccc3c2OCC3)s1 (stereo not drawn),-53.8
3,CN(C)[C@@H]1CO[C@H](CNC(=O)Nc2ccccc2)[C@H]1O,-60.7
4,CCCc1nc(N2CCCN(c3ccncc3)CC2)c2cnn(C)c2n1,65
5,CC(C)CSCCCNC(=O)C1CCC1,-47.5
6,CC(C#N)CSc1ccccc1NCC(=O)NC1CCCCC1 (stereo not drawn),-56.9
7,NCC1CN(c2nc(-c3ccccc3)nc3c2CCNCC3)CCO1 (stereo not drawn),69.5
8,CNCc1cc(C)n(-c2ccccc2OC)c1C,30.8
9,COc1ccccc1N1CCC(CNCc2cccc(C#N)c2)C1 (stereo not drawn),3.2
10,CC(C)n1nc(CN2CCOCC2)c2c1CN(C(=O)c1ccno1)C2,-44.4
11,OC1(CN2CCCCC2)CCN(c2cccc(C(F)(F)F)n2)C1 (stereo not drawn),60.4
12,CN(C)C(=O)CN1CCCC2(CCN(c3ccsc3)C2=O)C1 (stereo not drawn),-78.3
13,CN1CCC2(C=C(C(=O)N(C)C)c3ccccc32)CC1,61.5
14,N#Cc1cc(C#N)c(SCC(=O)NCc2ccc(F)cc2)nc1N,-74.4
15,Cc1ccc(C(=O)N2CCCC(c3cc(C(F)(F)F)[nH]n3)C2)o1 (stereo not drawn),-50.8
16,CC(C)c1nnc2n1CCN(Cc1ncc(-c3ccccc3)o1)C2,62
17,O=C(NCc1cc[nH]n1)NCC(c1ccccc1)N1CCOCC1 (stereo not drawn),-82.7
18,COc1cc2c(c(OC)c1OC)CCN(CCn1cncn1)CC2,-167
19,COc1cc(C)sc1C(=O)NCCNc1ccccc1,18.7
20,Cn1cc(NC(=O)c2cccc(-n3cnnn3)c2)cn1,-36
21,CN(C)C(=O)c1cnc2n1CCN(Cc1ccc3c(c1)OCO3)C2,24.3
22,OC1CCN(Cc2cc3c(cc2Br)OCCO3)CC1,-16.3
23,COCCN(C/C=C/c1ccccc1)Cc1nccs1,-7.08
24,O=C([C@@H]1CCO[C@@H]2CCN(Cc3cccs3)C[C@H]21)N1CCCCO1,-36.6
25,NC(=O)c1cc(C2CCCN(CCc3ccc4c(c3)CCO4)C2)n[nH]1 (stereo not drawn),-88.6
26,Cc1noc(C)c1CN1CCN(C(C)c2nc(C3CC3)no2)CC1 (stereo not drawn),-77.5
